Data as given in PubChem BioAssay (NCI).
“And” between values parts separate entries of the source, which are not always exact repeats. Equal values may be shown once. This is part of a sample that, as a whole, favours compounds with a hit. Of some 83,000 tested, about 20% had one in any assay.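 Step 1: grow cells in 96-well plates. Step 2: add test compound at a single concentration. Step 3: incubate 48 h. Step 4: record percent growth.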 The source made the active and inactive calls. How the source made its calls: active means growth percent below 10; inactive means the rest.

What was measured:
Assay in all cases: NCI-60 one-dose screen, 48 h (100 = growth as untreated, 0 = no growth, -100 = all killed)
Settings in all cases: 10 µM unless noted
HCT-15 colon = test system: HCT-15 colon
HT29 colon = test system: HT29 colon
SNB-75 CNS = test system: SNB-75 CNS
SNB-19 CNS = test system: SNB-19 CNS
U251 CNS = test system: U251 CNS
PC-3 prostate = test system: PC-3 prostate
SK-MEL-5 melanoma = test system: SK-MEL-5 melanoma
UACC-62 melanoma = test system: UACC-62 melanoma
LOX IMVI melanoma = test system: LOX IMVI melanoma
SK-MEL-28 melanoma = test system: SK-MEL-28 melanoma

Row | Structure (SMILES) | growth (HCT-15 colon) | growth (HT29 colon) | growth (SNB-75 CNS) | growth (SNB-19 CNS) | growth (U251 CNS) | growth (PC-3 prostate) | growth (SK-MEL-5 melanoma) | growth (UACC-62 melanoma) | growth (LOX IMVI melanoma) | growth (SK-MEL-28 melanoma)
1 | CN1C(=O)/C(=C/c2ccc(C(=O)Nc3ncc(Cc4ccccc4Cl)s3)cc2)SC1=S | 42.1% (inactive) | 69.5% (inactive) | 69.4% (inactive) | 83.3% (inactive) | 89.4% (inactive) | 77.6% (inactive) | 62.4% (inactive) | 18.1% (inactive) | 45.1% (inactive) | 74.8% (inactive)
2 | Nc1ccc(/C=N/Nc2ccnc3c(N)cccc23)c2cccnc12 | -49.7% (active) | -22.5% (active) | -99.7% (active) | 21.8% (inactive) | -63.4% (active) | 15.8% (inactive) | 83.1% (inactive) | 89.5% (inactive) | -90.9% (active) | 105% (inactive)
3 | Cn1cc2c(=O)nc3c(-c4nc5ccccc5[nH]4)n[nH]n3c2n1 | 80.1% (inactive) | 89.7% (inactive) | 93.4% (inactive) | 95.8% (inactive) | 89.6% (inactive) | 67.1% (inactive) | 53.1% (inactive) | 70.6% (inactive) | 72.5% (inactive) | 82.5% (inactive)
4 | COc1ccc(CCNC(=O)COc2cc3c(Nc4ccc(F)c(Cl)c4)ncnc3cc2OC)cc1OC | 91.2% (inactive) | 95.5% (inactive) | 94.6% (inactive) | 84.2% (inactive) | 103% (inactive) | 92.1% (inactive) | 92.5% (inactive) | 95.7% (inactive) | 90.1% (inactive) | 98.4% (inactive)
5 | N#CC1C(=O)c2ccccc2C1c1ccccc1 (stereo not given) | 101% (inactive) and 95.5% (inactive) | 114% (inactive) and 110% (inactive) | 89.5% (inactive) and 93.2% (inactive) | 97.1% (inactive) and 98.5% (inactive) | 98.6% (inactive) and 99.8% (inactive) | 111% (inactive) and 116% (inactive) | 96.8% (inactive) and 103% (inactive) | 100% (inactive) and 101% (inactive) | 91.5% (inactive) and 98.1% (inactive) | 107% (inactive) and 117% (inactive)
6 | COc1ccccc1/C=C/C(=O)/C=C/c1ccccc1OC | -2.72% (active) and -27.6% (active) | -42.7% (active) and -16.4% (active) | 45.2% (inactive) and 12.6% (inactive) | 33.5% (inactive) and 38.5% (inactive) | -81% (active) and -40.1% (active) | 0.508% (active) and 17% (inactive) | -89.4% (active) and -77% (active) | -61.6% (active) and -64.3% (active) | -60.1% (active) and -53.8% (active) | -58.9% (active) and -57.8% (active)
7 | Cc1ccc(-c2nc([P+](c3ccccc3)(c3ccccc3)c3ccccc3)c(Nc3ccccc3)o2)cc1 | 1.96% (active) | -2.08% (active) | -31.6% (active) | 2.16% (active) | -16.2% (active) | 4.11% (active) | -87.4% (active) | -25.8% (active) | -8.29% (active) | -42.3% (active)
8 | NS(=O)(=O)OCC1OC(n2cnc3cncnc32)C(O)C1O (stereo not given) | 22% [0.1 µM] (inactive) and 8.65% [0.1 µM] (active) | 13.7% [0.1 µM] (inactive) and 14.3% [0.1 µM] (inactive) | 32.3% [0.1 µM] (inactive) and 40.4% [0.1 µM] (inactive) | -4.22% [0.1 µM] (active) and 0.183% [0.1 µM] (active) | -11.8% [0.1 µM] (active) | 21% [0.1 µM] (inactive) and 17.8% [0.1 µM] (inactive) | 49.4% [0.1 µM] (inactive) | 44.2% [0.1 µM] (inactive) and 42.4% [0.1 µM] (inactive) | 5.02% [0.1 µM] (active) and 5.99% [0.1 µM] (active) | 38.5% [0.1 µM] (inactive) and 37.4% [0.1 µM] (inactive)
9 | O=C(CCCCCCCCC(=O)N/N=C\c1ccccc1O)N/N=C\c1ccccc1O | 22.1% (inactive) | 68.4% (inactive) | 37.5% (inactive) | 24.1% (inactive) | 15.2% (inactive) | 31.5% (inactive) | -59.8% (active) | -7.2% (active) | 10.8% (inactive) | 35.6% (inactive)
10 | Cc1nonc1-c1ccc2c(c1)OCO2 | 97.5% (inactive) and 107% (inactive) | 102% (inactive) and 107% (inactive) | 96.3% (inactive) and 96.6% (inactive) | 112% (inactive) and 95.7% (inactive) | 93.7% (inactive) and 108% (inactive) | 96% (inactive) | 99.3% (inactive) and 101% (inactive) | 110% (inactive) and 97.7% (inactive) | 94.5% (inactive) and 98.4% (inactive) | 118% (inactive) and 169% (inactive)
11 | Cc1cnc(C(=O)NNc2nc3sc4c(c3c(=O)[nH]2)C(C)CCC4)cn1 (stereo not given) | 26% (inactive) | 27.9% (inactive) | 36.8% (inactive) | 22.3% (inactive) | 10.4% (inactive) | 29.7% (inactive) | -38.1% (active) | 8.87% (active) | 0.703% (active) | 23.3% (inactive)
12 | CCOC(=O)c1nc2c3ccccc3cnn2c1C(=O)c1ccc(OC)cc1 | 96.4% (inactive) | 98.4% (inactive) | 88.6% (inactive) | 90.7% (inactive) | 89.9% (inactive) | 90.9% (inactive) | 97.1% (inactive) | 95.5% (inactive) | 94% (inactive) | 120% (inactive)
13 | COc1ccc(Oc2nc(Nc3ccc(N4CCOCC4)cc3)ncc2NC(=O)c2cc(OC)cc(OC)c2)cc1 | 67.7% (inactive) | 72% (inactive) | 79.1% (inactive) | 87.4% (inactive) | 82.7% (inactive) | 67.5% (inactive) | 77.2% (inactive) | 87.8% (inactive) | 84.7% (inactive) | 100% (inactive)
14 | COc1ccc(-c2ccc(-c3ccc(C(=N)N)cn3)o2)cc1Cl | 18.7% (inactive) | 4.81% (active) | 89.3% (inactive) | 40% (inactive) | 0.889% (active) | 46.1% (inactive) | 12% (inactive) | 86.5% (inactive) | -71% (active) | 70.1% (inactive)
15 | Cc1cc2nc(C(Cl)Cl)nc(-c3ccc(Cl)cc3)n2n1 | -20.4% (active) | 2.12% (active) | -22.7% (active) | 12.6% (inactive) | 4.15% (active) | 16.1% (inactive) | 41.2% (inactive) | 48.5% (inactive) | 48.4% (inactive) | 18.5% (inactive)
16 | Cc1ccc(-c2nc3nc(-c4ccccc4)nc(N4CCCNCC4)c3o2)cc1 | -81.5% (active) | -86.1% (active) | -59.8% (active) | 25.9% (inactive) | -84.9% (active) | -88.9% (active) | -57.3% (active) | -81.4% (active) | -89.8% (active) | -89.3% (active)
17 | CCN1C(=S)N(CC)C2C1NC(=S)N2/N=C/C=C/c1ccccc1 (stereo not given) | 26.5% (inactive) | 5.26% (active) | -21.6% (active) | 31.4% (inactive) | 27.7% (inactive) | 36.5% (inactive) | 25% (inactive) | 24.5% (inactive) | 37.6% (inactive) | 53.6% (inactive)
18 | CN(Cc1ccccc1)c1nc(Cl)c(C2CC(c3ccc(F)cc3)=NN2C=O)s1 (stereo not given) | 90.4% (inactive) | 95.4% (inactive) | 97.3% (inactive) | 98.1% (inactive) | 97.7% (inactive) | 83.6% (inactive) | 90.4% (inactive) | 79.2% (inactive) | 92.8% (inactive) | 106% (inactive)
19 | CCCCCCNC(=O)Oc1ccc(/C(=C(/CC)Cc2ccccc2)c2ccc(OCCCN(C)C)cc2)cc1 | 14.7% (inactive) | 18.9% (inactive) | 68.4% (inactive) | 88.3% (inactive) | 60.4% (inactive) | 73.2% (inactive) | 87.7% (inactive) | 94.9% (inactive) | -15% (active) | 101% (inactive)
20 | COc1c(NC=O)c2c(c([N+](=O)[O-])c1OC)C(=O)OC2 | 115% (inactive) and 90.4% (inactive) | 102% (inactive) and 112% (inactive) | 89.1% (inactive) and 62.6% (inactive) | 102% (inactive) and 99.5% (inactive) | 99.9% (inactive) and 101% (inactive) | 90.7% (inactive) and 102% (inactive) | 112% (inactive) and 95.4% (inactive) | 104% (inactive) and 93.7% (inactive) | 103% (inactive) | 111% (inactive) and 103% (inactive)
21 | COc1ccc(-c2cc3cnc4ccccc4c3oc2=O)cc1 | 92.3% (inactive) | 96.8% (inactive) | 104% (inactive) | 99% (inactive) | 94% (inactive) | 92.5% (inactive) | 104% (inactive) | 96.5% (inactive) | 97.6% (inactive) | 100% (inactive)
22 | COc1ccc(Cl)cc1Nc1nc(C(F)(F)F)ccc1C(=O)N/N=C/c1ccc(N(C)C)cc1 | 87.3% (inactive) | 107% (inactive) | 88.8% (inactive) | 86% (inactive) | 92.6% (inactive) | 97.3% (inactive) | 95.6% (inactive) | 102% (inactive) | 95.2% (inactive) | 88.2% (inactive)
23 | O=C(CN1C(=O)S/C(=C\C(Cl)=C\c2ccccc2)C1=O)NC1C=CS(=O)(=O)C1 (stereo not given) | -18.1% (active) | -6.75% (active) | 19% (inactive) | 40.4% (inactive) | 16.9% (inactive) | 19.7% (inactive) | 17.1% (inactive) | -19.2% (active) | -73.5% (active) | -9.63% (active)
